Screening data (PubChem BioAssay)
RECQ1 inh – blocks DNA unwinding by human RECQ1 | P46063 | RECQ1 DNA unwinding, red fluorescence kinetic read | Potency, µM (doses to about 57.3 µM), without a hit: at the highest dose activity, negative = inhibition, actives largely listed as inhibitors | hit rate 0.54% among 240,000 | AID 2549;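 further: plate controls were vehicle for no effect and no enzyme for full effect; nearly all actives have a fitted effect of over 30% in size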
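RECQ1T1 50 nM; forked duplex (20 bp + 30-nt ss tails) 200 nM, ATP 2 mM final; pH 8.0, 2 mM MgCl2, 2.5 ug/ml poly(dI-dC); 15 min compound preincubation; discontinuous kinetic read over 2 h at RT.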
WRN helicase inh – inhibitors of human WRN helicase; Q14191; WRN helicase unwinding, fluorescent forked duplex, kinetic; Potency, µM (titrated, usually from 114 µM), for inactives: top-dose activity change, negative = inhibition, usual class: inhibitors; hit rate 0.46% among 360,000; AID 651768; further: on the % scale 0 is the no-effect control and ±100 the full control effect; nearly all actives have a fitted effect of over 55% in size
Target sequence (Q14191 whole entry, looked up): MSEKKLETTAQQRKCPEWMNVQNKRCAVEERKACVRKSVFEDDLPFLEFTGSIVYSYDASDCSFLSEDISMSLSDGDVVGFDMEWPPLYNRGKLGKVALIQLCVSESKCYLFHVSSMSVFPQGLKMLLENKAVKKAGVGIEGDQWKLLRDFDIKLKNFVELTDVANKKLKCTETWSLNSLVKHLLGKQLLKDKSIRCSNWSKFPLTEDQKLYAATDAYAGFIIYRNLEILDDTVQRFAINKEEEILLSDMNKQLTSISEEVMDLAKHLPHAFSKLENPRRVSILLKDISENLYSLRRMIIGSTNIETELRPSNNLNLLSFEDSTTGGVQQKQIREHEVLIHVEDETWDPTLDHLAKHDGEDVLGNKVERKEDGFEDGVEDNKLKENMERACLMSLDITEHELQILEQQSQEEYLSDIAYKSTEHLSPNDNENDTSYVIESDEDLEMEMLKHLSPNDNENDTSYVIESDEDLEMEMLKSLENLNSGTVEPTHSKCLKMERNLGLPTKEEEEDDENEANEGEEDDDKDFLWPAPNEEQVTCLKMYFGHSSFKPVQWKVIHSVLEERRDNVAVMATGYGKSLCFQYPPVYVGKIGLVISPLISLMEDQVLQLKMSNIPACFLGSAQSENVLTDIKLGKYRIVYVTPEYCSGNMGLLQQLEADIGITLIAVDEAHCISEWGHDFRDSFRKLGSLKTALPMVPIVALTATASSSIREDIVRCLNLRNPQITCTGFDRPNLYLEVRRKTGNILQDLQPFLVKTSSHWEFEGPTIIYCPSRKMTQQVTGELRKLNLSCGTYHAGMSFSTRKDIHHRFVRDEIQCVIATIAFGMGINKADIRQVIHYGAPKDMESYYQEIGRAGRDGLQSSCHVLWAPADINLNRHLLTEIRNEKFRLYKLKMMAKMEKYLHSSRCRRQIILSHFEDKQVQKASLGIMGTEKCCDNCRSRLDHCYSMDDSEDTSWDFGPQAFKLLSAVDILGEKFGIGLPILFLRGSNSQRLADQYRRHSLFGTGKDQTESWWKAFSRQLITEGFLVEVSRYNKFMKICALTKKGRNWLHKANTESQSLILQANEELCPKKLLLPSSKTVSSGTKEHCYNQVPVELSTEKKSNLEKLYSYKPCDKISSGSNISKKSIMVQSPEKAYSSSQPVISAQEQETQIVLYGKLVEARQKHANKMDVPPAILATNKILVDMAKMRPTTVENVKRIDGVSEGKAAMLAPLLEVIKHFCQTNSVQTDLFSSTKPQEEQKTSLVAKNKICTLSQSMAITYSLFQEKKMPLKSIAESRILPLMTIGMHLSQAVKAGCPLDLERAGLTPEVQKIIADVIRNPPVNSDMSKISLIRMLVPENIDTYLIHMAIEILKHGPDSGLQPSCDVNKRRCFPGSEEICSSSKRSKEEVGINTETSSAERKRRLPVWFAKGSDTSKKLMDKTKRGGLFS
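Kinetic red-fluorescence monitoring (525/598 nm) tracks WRN helicase activity after 100 nM fluorophore-quencher forked duplex and 2 mM ATP are added to 20 nM enzyme pretreated 15 min at room temperature with compound.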
FEN1 inh-1 – blocks human flap endonuclease 1; hit rate 0.35% among 390,000; Recombinant FEN1 flap cleavage, fluorescence, 15 min; Potency, µM (doses to about 114 µM), for the others: at the highest dose activity change, negative = inhibition, usual class: inhibitors; further: on the % scale 0 is the no-effect control and ±100 the full control effect; nearly all actives have a fitted effect of over 65% in size
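Steps: FEN1 (10 nM) dispensed; compound added by pin tool; 15 min at room temperature; substrate added to 50 nM final; reads at 0 min and 15 min; data normalized and fitted (four-parameter Hill).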
L3MBTL1 block – L3MBTL1 (human) inhibition; hit rate 0.66% among 230,000; AlphaScreen L3MBTL1–H3K9me1 peptide binding; Potency, µM (series often up to 57.1 µM), for inactives: at the top dose activity, negative = inhibition, hits mostly inhibitors; further: on the % scale 0 is the no-effect control and ±100 the full control effect; nearly all actives have a fitted effect of over 60% in size
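First, the protein-peptide complex forms for 30 min at room temperature (L3MBTL1 50 nM, biotinylated H3K9me1 peptide 75 nM). Next, compounds are pin-transferred and incubated 30 min. Finally, AlphaScreen beads are added and read after 30 min.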
BLM helicase inh – blocks DNA unwinding by human BLM helicase; Potency, µM (top dose mostly 56.1 µM), for the others: top-dose activity change, negative = inhibition, actives largely listed as inhibitors; recombinant BLM DNA unwinding, fluorescence dequenching; AID 2528; P54132; hit rate 0.2% among 350,000;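 further: plate controls were vehicle for no effect and no enzyme for full effect; nearly all actives have a fitted effect of over 35% in size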
FEN1 inh-2 – confirmation of human FEN1 inhibitors; Potency, µM, actives largely listed as inhibitors; shares compounds with FEN1 inh-1; hit rate 79% among 880; FEN1 flap cleavage, TAMRA/BHQ2 fluorogenic DNA substrate; further: nearly all actives have a fitted effect of over 60% in size
* hit, by the source's call; i = inactive; ? = inconclusive; . = no result given; [ ] = dose if it differs, or a comment. Compounds with a hit are over-represented: about 0.99% of the library has one in this group of screens. The call rests on the fitted dose curve; in most records, active means well fitted curve in the direction sought with a large enough effect; inconclusive means small, poorly fitted or top-dose-only effect, or another doubt; inactive means no such curve, though single readings can be large; an effect the other way counts as inactive or inconclusive. Potency means the concentration at half of the fitted maximal effect.

SMILES	RECQ1 inh	WRN helicase inh	FEN1 inh-1	L3MBTL1 block	BLM helicase inh	FEN1 inh-2
O=C(O)c1ccc(-c2ccc(/C=N/Nc3ccc([N+](=O)[O-])cc3)o2)cc1	?	?	-18.6%	.	-22.3%	84.9*
Cn1c(NNC(=O)c2cccc3ccccc23)cc(=O)n(C)c1=O	-11.4%	-8.1%	-13.1%	-2.8%	-6.0%	.
Cc1ccc2nc(/C(C#N)=C/c3ccc(-c4ccccc4C(=O)O)o3)[nH]c2c1	.	-17.6%[11.6 µM]	?	.	-11.2%	.
CCOc1ccc(NC(=O)CSc2nnc(Cc3ccccc3)c(=O)n2N)cc1	.	-6.9%	42.2%	-4.4%	.	.
Cc1ccc(NC(=O)CN2C(=O)N/C(=C\c3cccn3-c3cccc(-c4nn[nH]n4)c3)C2=O)cc1	.	.	.	.	.	67.5*
COc1cc(/C=C2\SC(=O)N(CC(=O)Nc3cccc(C)c3)C2=O)cc([N+](=O)[O-])c1O	-4.8%	?	?	.	-29.5%	75.7*
CCOC(=O)CCCNC(=O)c1cncc(O)c1	-7.1%	1.7%	-12.2%	.	3.1%	.
CCN(CC)CCCNC(=O)c1cc2c(Cl)nc3ccccc3c2s1	26.7%	41.5%	44.7µM*	.	114.7%	67.5*
COc1ccc(C(=O)CSc2ccc(-c3ccco3)nn2)cc1	-23.1%	-25.3%	-2.6%	-23.0%	-20.8%	.
O=c1c2ccccc2nc(N/N=C/c2ccc(O)cc2)n1O	-8.1%	-10.8%[57.1 µM]	25.1µM*	-1.9%	-4.2%	30.1*
O=C(O)C1CSC(c2ccncc2)N1 (centres undefined)	0.6%	-32.0%	-3.9%	11.9%	2.7%	.
O=C(COC(=O)c1ccc([N+](=O)[O-])s1)Nc1ncc(C(F)(F)F)cc1Cl	9.1%	-8.0%[57.1 µM]	?	?	-3.5%	8.49*
COc1cc(/C=N/NC(=O)Cn2cnc3ccccc3c2=O)ccc1O	-7.2%	-0.8%	-11.7%	.	-2.0%	.
CC(NC(=O)COC(=O)c1ccc([N+](=O)[O-])o1)c1ccccc1 (centres undefined)	.	13.1%	?	-17.1%	.	15.1*
CN(C)c1ccc(/C=C2\Cc3ccccc3C2=O)cc1	.	.	8.5%	.	.	.
CC1(C(=O)NCCC(F)(F)F)Cc2c(-c3cccc(C(N)=O)c3)ccnc2O1 (centres undefined)	.	2.6%	.	.	.	.
COc1cccc(C2c3c(ncn(CCCN4CCOCC4)c3=N)Oc3ccc4ccccc4c32)c1 (centres undefined)	.	.	.	.	.	37.9*
Oc1ccc(N=Nc2ccccc2-c2nn[nH]n2)c(O)c1	.	-15.7%[11.6 µM]	?	.	-2.5%	37.9*
COc1cc(/C=C(\C#N)C(=O)Nc2cccc(C(=O)O)c2)ccc1OCc1ccc(Cl)cc1	.	-4.8%[11.6 µM]	?	.	?	75.7*
COc1ccc(/C=N/NC(=O)c2ccccc2O)cc1Cn1cc([N+](=O)[O-])cn1	4.9%	-9.1%	-3.7%	8.5%	-5.9%	.
O=C1CC2(CCCC2)C(=O)N1CN1CCN(S(=O)(=O)c2cc(F)ccc2F)CC1	.	3.4%	.	.	.	.
Cc1cccc(NC(=O)CN2C(=O)N/C(=C\c3ccc(-c4cccc(C(=O)O)c4)o3)C2=O)c1	i	?	?	.	-1.0%	75.7*
Cc1ccc(S(=O)(=O)N2CCC(C(=O)NC3CC3)CC2)cc1	.	-0.1%	-26.6%	.	-4.2%	.
CC(C)C[C@H](NC(=O)[C@H](CC(C)C)NC(=O)[C@H](Cc1ccc(O)cc1)NC(=O)CNC(=O)[C@H](C)NC(=O)[C@H](CO)NC(=O)[C@H](CC(N)=O)NC(=O)[C@H](CC(C)C)NC(=O)[C@@H](NC(=O)[C@H](Cc1c[nH]c2ccccc12)NC(=O)CN)[C@@H](C)O)C(=O)NCC(=O)N1CCC[C@H]1C(=O)N1CCC[C@H]1C(=O)N1CCC[C@H]1C(=O)NCC(=O)N[C@@H](Cc1ccccc1)C(=O)N[C@@H](CO)C(=O)N1CCC[C@H]1C(=O)N[C@@H](Cc1ccccc1)C(=O)N[C@@H](CCCNC(=N)N)C(N)=O	-3.9%	.	.	.	-2.0%	.
Nc1cccc2cc(S(=O)(=O)O)ccc12	.	?	8.91µM*	.	.	67.5*
SMILES	RECQ1 inh	WRN helicase inh	FEN1 inh-1	L3MBTL1 block	BLM helicase inh	FEN1 inh-2
O=C(COC(=O)c1ccc([N+](=O)[O-])o1)NC1CCCc2ccccc21 (centres undefined)	.	-30.1%	?	-17.7%	.	23.9*
COc1cc(C2CC(=O)c3c([nH]c(C(=O)OC4CCCC4)c3C)C2)cc(OC)c1OC (centres undefined)	.	.	-6.6%	.	-11.2%	.
COc1ccc(NC(=O)COC(=O)c2ccc([N+](=O)[O-])o2)cc1Cl	i	-1.7%[57.1 µM]	?	.	0.2%	21.3*
COCCn1c(=NC(=O)c2ccc3c(c2)OCCO3)sc2cc(S(N)(=O)=O)ccc21	-3.7%	-9.4%[11.6 µM]	-2.5%	.	-4.7%	?
NC(N)=Nc1nc(-c2ccccc2)c2cc(F)ccc2n1	25.1%	15.1%[11.6 µM]	79.4µM*	1.3%	106.3%	53.6*
COc1cccc(-c2nnc(SCC(=O)N(C)c3ccccc3)o2)c1	.	.	20.7%	.	-3.9%	.
COc1cccc(NC(=O)Cn2cc(C(=O)c3ccc(C)cc3)c(=O)c3cc(OC)ccc32)c1	.	.	79.4µM*	-3.3%	?	?
Cc1ccc(C(=O)Nc2ccc(-c3nc4ccccc4[nH]3)cc2)cc1Br	.	.	.	.	.	60.1*
CC(=O)c1cccc(NC(=O)c2cc(-c3ccco3)nc3ccccc23)c1	.	-22.3%	9.9%	.	-5.2%	.
O=C(COC(=O)c1ccc([N+](=O)[O-])o1)NCCc1ccccc1	.	-0.2%[11.6 µM]	?	-21.8%	.	9.53*
Cc1ccc(C(=O)n2nc(-c3cccnc3)nc2N)cc1	0.9%	1.2%	9.7%	.	-3.3%	.
Cc1cccc(N(CC(=O)NC2CCCC2)C(=O)c2c(C)noc2C)c1	-4.3%	2.6%	-10.2%	0.6%	0.5%	.
O=C(Cn1ncc(Cl)c(Cl)c1=O)N1CCOCC1	-1.5%	3.4%	-1.7%	5.3%	-4.0%	.
CC[N+](CC)(CC)CCCCOc1ccc2c(c1)C(=O)c1cc(OCCCC[N+](CC)(CC)CC)ccc1-2	-7.2%	50.1µM*	12.6µM*	1.0%	?	21.3*
COc1cccc(NC(=S)NNC(=O)Cn2nc(C(F)(F)F)cc2C)c1	-5.0%	1.8%	3.4%	-11.5%	0.7%	.
COc1ccc(Cn2c(-c3ccc(OC)cc3)nc3c(c(=O)c4ccccc4n3C)c2=O)cc1	-15.0%	.	.	-0.3%	-2.2%	.
